# Compound activity as filed in PubChem.
# The full list was thinned out, with hits kept by preference.
# FECH inh: human FECH heme synthesis enzyme inhibition; 20,000 compounds, 3.3% hits; calls only at 10 µM (by protocol); purified FECH, Ni-mesoporphyrin absorbance 550 nm;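 active = enzyme reaction rate more than 3 SD below the solvent-only control wells on the same plate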;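 note: lower slope than DMSO wells means FECH inhibition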
# Target sequence (P22830 whole entry, looked up): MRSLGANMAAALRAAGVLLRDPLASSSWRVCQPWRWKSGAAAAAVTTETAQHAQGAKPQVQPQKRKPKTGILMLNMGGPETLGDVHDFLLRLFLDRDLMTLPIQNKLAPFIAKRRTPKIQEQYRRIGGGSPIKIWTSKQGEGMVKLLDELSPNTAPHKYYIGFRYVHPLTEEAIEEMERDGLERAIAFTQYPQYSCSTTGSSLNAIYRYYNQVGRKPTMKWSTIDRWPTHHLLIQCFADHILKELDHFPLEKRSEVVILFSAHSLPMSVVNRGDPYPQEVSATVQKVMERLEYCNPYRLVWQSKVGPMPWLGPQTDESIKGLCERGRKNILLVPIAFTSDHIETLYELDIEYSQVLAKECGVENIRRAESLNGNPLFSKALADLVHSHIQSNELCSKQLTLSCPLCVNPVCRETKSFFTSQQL
# Starred values were filed as active, the others as inactive; i = inactive; + = active, no number.
SMILES,FECH inh
COc1ccc(NCc2nc3nc4c(c(=O)n3[nH]2)CCC4)c(OC)c1,i
CCC(=O)Nc1cc(C)ccc1OCc1cc(=O)n2oc(C)cc2n1,i
COc1ccc(N2C(=O)CCS2(=O)=O)cc1S(=O)(=O)Nc1ccc(Cl)cc1C,i
COc1ccc(C(=O)Nc2ccc(C)c(OCc3cc(=O)n4cccc(C)c4n3)c2)cc1,i
Cc1ccc(C(=O)Nc2nc3n(n2)C(c2ccc(F)cc2)C=C(c2ccccc2)N3)cc1 (configuration not stated),i
Cc1ccc(C2=CC(c3ccc(F)cc3)n3nc(NS(=O)(=O)c4ccc(C)cc4)nc3N2)cc1 (configuration not stated),i
Cc1c(CN2Cc3ncccc3C2=O)oc2ccccc12,i
O=C(Nc1nc2n(n1)C(c1c(F)cccc1Cl)C=C(c1ccccc1)N2)c1ccccc1 (configuration not stated),+
CC(=O)N[C@H]1C[C@@H](c2cnc(-c3ccccc3C)s2)O[C@@H](C(C)C)C1,i
CN(C)c1nc(-c2ccccc2)nc2c1CCN(C(=O)C1CCCO1)C2 (configuration not stated),i
CCCc1cc(Sc2ccc(NC(=O)Nc3cccc(Cl)c3C)cc2)n2ncnc2n1,i
COc1cc(C(=O)N2CCC3(CC2)c2ccccc2[C@@H](N)[C@@H]3O)ccn1,i
CCCc1c(C)nc2ncnn2c1Sc1ccc(NC(=O)c2ccccc2)cc1,i
Cc1ccccc1-c1nc2nc(CNc3ccccc3F)cc(=O)n2[nH]1,+
O=C1NC(Cc2ccc(F)cc2)(C2CCNCC2)C(=O)N1CCc1ccncc1 (configuration not stated),i
CCN1C(SCC(=O)Nc2cccc(Br)c2)=NS(=O)(=O)c2ccccc21,+
Fc1cccc(Cl)c1COc1ccccc1C1NCCc2[nH]cnc21 (configuration not stated),i
Cc1nc2nc(C)c(NC(=O)Nc3cccc(C(F)(F)F)c3)c(=O)n2[nH]1,i
COc1cccc2c(=O)n(CCN3CCNCC3)cnc12,i
COc1ccccc1N1CCN(Cc2cc(=O)n3[nH]c(-c4cccc(C)c4)nc3n2)CC1,+
CCC(=O)Nc1nc2n(n1)C(c1ccccc1)C=C(c1ccccc1)N2 (configuration not stated),+
COc1ccccc1-n1nc(C(C)C)nc1CCc1cccnc1,i
CN1CCN2C[C@@H](NC(=O)CCc3ccc4c(c3)OCO4)C[C@H]2C1,i
COc1cccc(Cn2c(=O)c3cnc(C)nc3n(C)c2=O)c1,i
C=CCNc1ccccc1C(=O)N(C)CC1CCCCN1C (configuration not stated),i
SMILES,FECH inh
O=c1[nH]nc(C2CC2)n1Cc1ccc(Cl)cc1Cl,+
COc1ccc(Cl)cc1S(=O)(=O)NCCn1c(-c2ccc(C)cc2)nc2cccnc21,+
Cc1csc2c(N3CCC(n4nccc4NC(=O)C4CC4)CC3)ncnc12,i
CCc1ccccc1NCc1cc(=O)n2[nH]c(NCc3ccc(F)cc3)nc2n1,i
CC(C)OCCCNC(=O)CN1c2ccc(Br)cc2-c2ccccc2S1(=O)=O,+
Cc1cccc(NC(=O)CSCc2nc(-c3ccccc3)no2)c1C,i
CCOc1ccc(N(Cc2nc3nc(C)cc(C)n3n2)C(=O)C(C)(C)C)cc1,i
CN1CCN(C(=O)c2cc3n(n2)CCN(c2cc(-n4cccn4)ncn2)C3)CC1,i
Cc1ccc(CN2CCN(C(=O)CCc3ccccn3)CC2=O)cc1,i
CCS(=O)(=O)N1CCN(c2nc(C)cc(N3CCOCC3)n2)CC1,i
O=C(C1CCCN(c2ncnc3c2nc2n3CCCCC2)C1)N1CCN(c2ccccc2F)CC1 (configuration not stated),i
Cc1cc(C(=O)N2C[C@@H](N)C[C@H]2C(=O)NC(C)C)c(-c2ccccc2)o1,i
CCn1c(-c2cc(C3CC3)[nH]n2)n[nH]c1=O,+
Cc1noc(CN(C)Cc2cnn(C(C)C)c2)n1,i
Cc1nc(-c2ccccc2)c(C(=O)NCCSc2nncn2C)s1,i
CN1CCN(C(=O)c2ccc3oc(=O)n(Cc4ccccc4)c3c2)CC1,i
CCc1c(C(=O)N(C)CCn2ccnc2C)[nH]c2ccccc12,i
CCCn1c(CNS(=O)(=O)c2ccc(Cl)cc2)nc2cccnc21,i
CCc1ccccc1NS(=O)(=O)c1cc(C(=O)N2CCCC2)cs1,i
CNS(=O)(=O)c1ccc(CN2CCCC(CNC(C)=O)C2)cc1 (configuration not stated),i
CCc1ccccc1NC(=O)CN1CCN(Cc2ccc(F)cc2Cl)S1(=O)=O,i
COc1ccccc1CNC(=O)c1nc[nH]c1C(=O)N1CCc2ccccc2C1,i
O=c1[nH]nc(CCn2ccnc2-c2cc3c(cc2Cl)OCO3)[nH]1,i
COC(=O)c1ccccc1NC(=O)c1ccc(=O)n(Cc2ccc(F)cc2)c1,i
Cc1ccc(Nc2cc(C(C)C)nc3nc(-c4cccnc4)nn23)cc1C,i
SMILES,FECH inh
CCN1C(SCC(=O)Nc2cc(Cl)c(OC)cc2OC)=NS(=O)(=O)c2ccccc21,i
CCC(=O)Nc1nc2n(n1)C(c1ccccc1)C=C(c1ccc(Cl)cc1)N2 (configuration not stated),i
O=C(NCc1ncn[nH]1)C1CCCN(C2CCN(Cc3cccnc3)CC2)C1 (configuration not stated),i
CCN1C(SCC(=O)Nc2ccc3c(c2)OCCO3)=NS(=O)(=O)c2ccccc21,i
CCC(CC)C(=O)N1CCC2(CC1)CN(Cc1nccn1CC)CCN2C,i
CS(=O)(=O)N1CCN(c2cc(-c3ccc(F)cc3)ncn2)CC1,+
Cc1cccc(CN2CCCN(CC(=O)Nc3ccccc3)S2(=O)=O)c1,i
COc1ccc(C)cc1NC(=O)CN1C(=O)CCc2cc(S(=O)(=O)N3CCCC3)ccc21,i
CCOc1ccccc1CN(CC)C(=O)c1cnn2cc(C)cnc12,i
CCc1ccc(NC(=O)NCCn2c(-c3ccncc3)nc3cccnc32)cc1,i
CCc1c(C)nc2ncnn2c1Sc1ccc(NC(=O)Nc2ccc(OC)c(OC)c2)cc1,i
CCN(CC)c1nc(Nc2ccc(Cl)cc2)c2cnn(-c3ccccc3)c2n1,i
CC(=O)Nc1nc2n(n1)C(c1ccc(Cl)cc1)C=C(c1ccc(Cl)cc1)N2 (configuration not stated),i
Cc1ccn2c(=O)cc(COc3cccc(NC(=O)c4ccccc4C)c3)nc2c1,i
O=C1CN(Cc2ccccc2)S(=O)(=O)c2ccccc2N1Cc1ccccc1F,+
COc1ccc(NC(=O)c2ccc(CN3C(=O)CCn4nc(C)cc43)cc2)c(OC)c1,i
CC(=O)NCCC1CN(Cc2c(Cl)nc3sccn23)CCO1 (configuration not stated),i
CCC(=O)Nc1nc2n(n1)C(c1c(F)cccc1Cl)C=C(c1ccccc1)N2 (configuration not stated),+
COc1cc(NCC(O)CN2CCCCCC2)ncn1 (configuration not stated),i
Cc1ccccc1-c1nc2nc(CNc3ccc(F)cc3)cc(=O)n2[nH]1,+
Cc1ccc(Cn2c(CNS(=O)(=O)c3cccc(Cl)c3)nc3cccnc32)cc1,i
O=C(CCN1CCN(CCc2ccncc2)CC1)NC1CCCCCC1,i
CCOc1ccccc1NC(=O)CN1CCN(Cc2ccccc2Cl)S1(=O)=O,i
COc1ccccc1CNC(=O)c1nc[nH]c1C(=O)N1CCC(O)(c2ccc(Cl)cc2)CC1,+
C=CCn1cc(CNC(CC)c2cnn(C)c2)c(C)n1 (configuration not stated),i
COc1cc(NC(=O)N2CCC(n3cnc4cccnc43)CC2)cc(OC)c1,i
